The values that follow come from PubChem BioAssay AID488969 (Vanderbilt High Throughput Screening Facility, 2010).

In all, about 110,000 compounds were measured (“z-score”: median about -0.1, highest 2% from about 2 on). The entries come from a sample that favours the highest values as a whole. Activity calls are given as the source filed them.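 Rule for the calls: active = z-score in the third read window above 3 or below -3; inactive = the rest.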

Chain of Metabotropic glutamate receptor 8 (Rattus norvegicus) (P70579 whole entry, looked up): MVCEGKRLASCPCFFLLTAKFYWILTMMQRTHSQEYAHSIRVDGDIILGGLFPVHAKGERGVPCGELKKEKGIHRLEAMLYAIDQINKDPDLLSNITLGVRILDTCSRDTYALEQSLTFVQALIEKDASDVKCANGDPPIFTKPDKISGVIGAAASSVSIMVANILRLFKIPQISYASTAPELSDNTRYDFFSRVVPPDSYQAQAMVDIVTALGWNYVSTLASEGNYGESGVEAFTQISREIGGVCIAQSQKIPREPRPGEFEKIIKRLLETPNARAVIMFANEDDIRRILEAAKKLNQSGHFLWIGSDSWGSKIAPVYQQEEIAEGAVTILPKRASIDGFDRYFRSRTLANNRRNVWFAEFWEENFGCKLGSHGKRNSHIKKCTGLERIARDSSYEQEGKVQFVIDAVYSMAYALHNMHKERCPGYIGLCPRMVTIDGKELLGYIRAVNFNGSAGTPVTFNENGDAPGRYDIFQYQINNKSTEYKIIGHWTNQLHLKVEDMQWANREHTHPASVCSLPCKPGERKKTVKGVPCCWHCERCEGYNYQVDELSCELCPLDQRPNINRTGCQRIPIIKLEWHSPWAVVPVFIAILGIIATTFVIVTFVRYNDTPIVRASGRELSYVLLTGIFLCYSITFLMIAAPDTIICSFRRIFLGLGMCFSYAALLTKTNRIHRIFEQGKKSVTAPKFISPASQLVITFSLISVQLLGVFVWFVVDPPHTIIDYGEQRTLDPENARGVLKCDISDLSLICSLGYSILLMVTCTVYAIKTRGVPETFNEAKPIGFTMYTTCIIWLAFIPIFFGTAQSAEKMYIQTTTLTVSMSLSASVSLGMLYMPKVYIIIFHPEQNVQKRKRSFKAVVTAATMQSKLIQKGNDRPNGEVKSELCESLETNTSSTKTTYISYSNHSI

The test concerns the target Metabotropic glutamate receptor 8 (Rattus norvegicus) (UniProt P70579). Put plainly: rat mGluR8 modulators via GIRK flux, primary screen, cell-based, thallium flux, HTS (AID 488969). The following applies: HEK293 rat mGluR8, GIRK (G protein-gated inwardly rectifying potassium channel) thallium flux, FluoZin2; at 10 µM; stronger effect = higher value; submaximal glutamate (EC20) added with thallium.
Compound `CC(=O)Nc1nnc(-c2ccc3c(c2)CCCC3)o1` displayed a z-score of 0.0154. `COc1ccc(CCNC(=O)CCC(=O)N2CCN(S(=O)(=O)c3ccc(Cl)cc3)CC2)cc1OC` yielded a z-score of -0.0943. Then `O=C1NC(=S)/C(=C\c2ccc(-c3ccccc3Cl)o2)S1`, with 3.83 (active); and `O=C(CCCN1C(=O)c2cccc3cccc(c23)C1=O)N1CCN(c2ccccn2)CC1`, with 0.0204; and `CS(=O)(=O)N(CC(=O)NCc1ccco1)c1cc(C(F)(F)F)ccc1Cl`, with 0.181. Consider `Clc1ccc2[nH]c3c(NCC4CCCO4)ncnc3c2c1` (configuration not stated), for which the z-score is -3.05 (active). For the compound `CCN(CC)C(=O)COc1ccc2oc(C)c(C(=O)OC)c2c1`, the z-score was 3.23 (active). The compound `Cc1ccc(OS(=O)(=O)c2ccccc2)c(/C=N/N=C2\NC(=O)C(C)S2)c1` (configuration not stated) returned a z-score of -0.426. `COc1cccc(-c2nc(-c3ccc(NC(=O)Cc4ccccc4OC)cc3)no2)c1` had a z-score of 0.363. Then `OCCN(Cc1ccccc1)CC1CCCCC1`, with 0.614; and `O=C(CCCN1C(=O)C2CCCCN2C1=O)N1CCN(c2ccc([N+](=O)[O-])cc2)CC1` (configuration not stated), with 0.169; and `CN(C)C(CNS(=O)(=O)c1ccc(Cl)cc1)c1cccnc1` (configuration not stated), with -0.0299.

On to `CCOC(=O)c1c(NC(=S)Nc2ccc(F)cc2)sc2c1CCC2`, for which the z-score was -0.154. The compound `Cc1ccc(S(=O)(=O)N2Cc3ccccc3CC2C(=O)Nc2ccc3c(c2)OCO3)cc1` (configuration not stated) came in with a z-score of -0.0374. The same measure for `COc1ccsc1C(=O)N1CCN(Cc2ccc3c(c2)OCO3)CC1`: -0.0804. In the case of `CCOCC(=O)Nc1nnc(C2CCCCC2)s1`, the z-score was 0.0573. Then `Fc1cccc2sc(Nc3nc4c(F)cccc4s3)nc12`, with 2.09.

In turn, `O=C(CSc1ccsc1[N+](=O)[O-])N1CCN(c2ccccc2)CC1` returned a z-score of -0.247. With `O=[N+]([O-])c1ccc(N2CCN(S(=O)(=O)c3ccc(Cl)cc3)CC2)cc1NCC1CCCO1` (configuration not stated), the z-score was -0.211. Then `CN1C(=O)c2cccc(N(C)C)c2C1=O`, with -0.183; and `COc1ccc(C(=O)Oc2ccc(/C=N/NC(=O)Cc3ccc([N+](=O)[O-])cc3)cc2)cc1`, with 0.194; and `Cc1ccc2nc(NC(=O)c3ccc(NS(=O)(=O)c4cccs4)cc3)sc2c1`, with 0.062. The same measure for `CN(C)c1ncnc2c1ncn2C1OC(CO)C(O)C1O` (configuration not stated): -0.162. `Cc1cc(C(=O)N2CCN(C(c3ccccc3)c3ccccc3)CC2)no1`: the z-score is -0.079. As for `Cc1cccc(-n2c(O)c(C=NCc3ccccn3)c3ccccc3c2=O)c1`, the z-score is -0.159. The same measure for `CC(C)CCn1c(CN2CCN(Cc3ccccc3)CC2)nc2c1c(=O)[nH]c(=O)n2C`: 5.8 (active); for `Cc1ccc(NC(=O)COC(=O)c2sccc2C)cc1S(=O)(=O)N1CCOCC1`: 1.38; for `COC(=O)c1ccc(CSc2n[nH]c(C)n2)o1`: -0.0591. Turning to `C=C(C)CNC(=S)N/N=C1\CCCCc2ccccc21`, the z-score was 3.15 (active). Then `Cc1ccccc1OCc1nnc(SCc2cc(=O)[nH]c3ccccc23)n1-c1ccccc1`, with 0.00735; and `CCN=C1SC(C(=O)Nc2cccc(C)c2)CC(=O)N1CC` (configuration not stated), with -0.145; and `C[C@H](NC(=O)c1ccccc1Cl)C(=O)OCC(=O)N1CC2(C)CC1CC(C)(C)C2` (some centres not stated), with 0.00588. The same measure for `CCCCCn1c(CN(C)Cc2ccccc2)nc2c1c(=O)n(C)c(=O)n2C`: 0.218; for `c1ccc(C2(c3ccccc3)OCC(Cn3cncn3)O2)cc1` (configuration not stated): 0.218. The same measure for `O=C1CCC(=O)N1OCCCOc1ccc(Br)cc1Cl`: 0.401. Compound `COc1ccccc1NC(=O)C(Sc1ccccc1)c1ccccc1` (configuration not stated) had a z-score of 0.792. The same measure for `Cc1cccc(N(CC(=O)Nc2ccccc2F)S(C)(=O)=O)c1`: -0.443. Then `CC(C)OC(=O)c1c(NS(=O)(=O)c2ccccc2)sc2c1CCCC2`, with 12.3 (active); and `CC1CC2=C(CC1/C=N/NC(N)=S)C(C)(C)CCC2` (configuration not stated), with 3.44 (active); and `Cc1ccc(NC(=O)CSc2nnc(CCNC(=O)OC(C)(C)C)o2)c(C)c1`, with 2.11. Take `Cc1ccc(NC(=O)c2ccc(COc3ccc4c(c3)CCC4)cc2)c(C)c1`: the z-score is 3.36 (active). In turn, `Cc1ccc(OCc2nnc(SCC(=O)c3cccs3)n2-c2ccccc2)cc1C` yielded a z-score of 0.316.

`C(=C\c1cccc2ccccc12)/c1nnc(-c2cccs2)o1`: the z-score was -0.201.

Consider `COc1cccc(C(=O)CSc2nnnn2C)c1`, for which the z-score was -0.273. Consider `Cc1ccc(/C=N/n2c(-c3cccs3)n[nH]c2=S)cc1`, for which the z-score is 10 (active). The same measure for `CCOc1ccccc1Nc1nc(-c2sc(NC(=O)c3ccc([N+](=O)[O-])cc3)nc2C)cs1`: 0.209; for `CC(C)OC(=O)c1cc2c(ccn2C)n1CC(=O)N(Cc1ccccc1)c1ccccc1`: -0.243. The compound `O=C(CSc1nc2c(c(C(F)(F)F)n1)CCc1ccccc1-2)NCc1ccccc1` had a z-score of 0.257.

In turn, `O=S(=O)(c1ccc(N2CCC(c3ccc(Cl)cc3)=N2)cc1)N(CCO)CCO` returned a z-score of -0.748. Then `COc1ccc(C2c3ccc4ccccc4c3Oc3ncn(CCN4CCOCC4)c(=N)c32)cc1` (configuration not stated), with 4.1 (active); and `CCC(C)c1ccc(O)c(NC(=O)c2ncn[nH]2)c1` (configuration not stated), with -0.374; and `Cc1cc(/C=N\NC(=O)CC(=O)NC2CCCCC2)c(C)n1-c1cccc(Cl)c1Cl`, with -0.438. For `COc1ccc(N2C(=O)C3C4C=CC(CC4)C3C2=O)c([N+](=O)[O-])c1` (configuration not stated), the z-score amounted to -0.215. Then `Cc1cnc(NC(=O)CSc2ncn(-c3ccccc3)n2)s1`, with -0.143; and `CN1/C(=C/C(=O)c2ccc(Cl)cc2)Sc2cc3c(cc21)OCO3`, with -1.93; and `COc1ccccc1N1C(N)=NC(N)=NC1(C)C`, with -0.0746.

`N=c1c2c3c(sc2ncn1CCCO)CCCC3` came in with a z-score of -0.123. In turn, `COc1ccc(S(=O)(=O)N(Cc2nc3ccccc3c(=O)[nH]2)C2CCCC2)cc1` showed a z-score of 2.49.

`CC(=O)c1cccc(NC(=O)Cn2cc3c(n2)CCCC3)c1`: the z-score is -0.279.

The compound `CCOc1ccccc1NC=C1C(=O)OC2(CCCCC2)OC1=O` showed a z-score of 0.615. `c1ccc2sc(C3CCN(Cc4nnnn4Cc4ccc5c(c4)OCO5)CC3)nc2c1` showed a z-score of 0.227. The same measure for `Cc1ccc(OCC(=O)N2N=C(C(F)(F)F)CC2(O)C(C)(C)C)cc1C` (configuration not stated): 3.56 (active); for `CCc1nnc(NC(=O)CCc2ccc(C)o2)s1`: 0.332; for `Cc1ccc(NC(=O)CCC(=O)NNC(=O)COc2ccccc2)c(C)c1`: -0.385. The same measure for `Cc1cccc(C(=O)NN2C(=O)C3C(c4ccccc4)C=CC(c4ccccc4)C3C2=O)c1` (configuration not stated): 0.291; for `CCOc1cc(CNCCSc2nnnn2C)cc(Br)c1OCc1ccccc1`: 2.3; for `Cc1noc(/C=C/N(C)C)c1S(=O)(=O)NC1CCCCC1`: -0.658. Then `CC12CCC(C(=O)N(CSC(=S)N/N=C\c3ccccc3Cl)C1=O)C2(C)C` (configuration not stated), with 16.2 (active). The compound `Cc1ccc(S(=O)(=O)NCCc2ccncc2)cc1` registered a z-score of -0.472.

Regarding `CCCCC(=O)Nc1ccc(C(=O)Nc2nnc(COC)s2)cc1`, the z-score was found to be -0.311. On to `O=c1c(O)c(-c2cccs2)oc2ccccc12`, for which the z-score was 17.2 (active). The compound `S=c1[nH]nc(-c2ccco2)n1Cc1ccccc1` had a z-score of 0.271. The compound `O=C(Nc1nc2c(s1)CCCC2)Oc1ccccc1` came in with a z-score of -0.198. The same measure for `C/C(=N\NC(=O)c1nonc1N)c1cccs1`: 0.127.

`O=C(NC(=S)Nn1cnc2c(cnn2-c2ccccc2)c1=O)c1ccc(Oc2ccccc2)cc1` had a z-score of 2.08. The same measure for `O=C(CS(=O)(=O)Cc1ccccc1)Nc1ccc(S(=O)(=O)N2CCOCC2)cc1`: -0.109; for `O=C(Cc1ccccc1)Nc1nc2ccccc2s1`: 0.548. Then `CC12CN(C(=O)c3ccccc3)C3(C#N)CC1CCC23C` (configuration not stated), with 0.729; and `COc1ccc(-c2nc(N)n[nH]2)cc1`, with -0.101. Then `Cc1nc(NC2=NCN(CC3CCCO3)CN2)nc2ccccc12` (configuration not stated), with 0.234; and `COc1ccc(/C(C)=N/NC(=O)c2ccc(CSc3cccc4cccnc34)cc2)cc1OC`, with -0.51. On to `Cc1ccc(C(C(=O)NCC2CCCO2)N(Cc2ccccc2F)C(=O)Cn2nnc(-c3cccs3)n2)cc1` (configuration not stated), for which the z-score amounted to -0.157. `O=C(COc1ccc([N+](=O)[O-])cc1)NCCC1=CCCCC1` had a z-score of -0.0621.

In the case of `c1ccc(COc2ccc(OCCCN3CCCC3)cc2)cc1`, the z-score is 0.306. Then `O=C(NC(=S)Nc1ccccn1)c1ccco1`, with 1.2; and `C=CCNC(=O)c1nn2cccnc2c1Cl`, with -0.068; and `CCc1ccc2oc(-c3cc(N=Cc4cccc(OC)c4O)ccc3O)nc2c1`, with -0.649.

Regarding `CCc1cccc(NC(=O)COc2ccccc2)c1`, the z-score was determined as 0.78. The same measure for `COc1ccc(-c2nn(-c3ccccc3)cc2C(=O)O)cc1OC`: 0.191. Then `CCOC(=O)c1ccc(Oc2nc(NC)nc(OC)n2)cc1`, with -0.524; and `Fc1cccc2sc(Nc3nnc(-c4ccccc4)o3)nc12`, with 17.1 (active); and `CC(=O)Nc1ccc(NC(=O)CSc2nccn2Cc2ccccc2)cc1`, with 2.89. In the case of `S=C(Nc1ccc(Cl)cc1)N1CCOCC1`, the z-score was 0.122. The same measure for `O=C(NCc1ccco1)c1sc2ccccc2c1Cl`: -0.649; for `O=C(CSc1nnnn1C1CCCCC1)NCc1ccco1`: -0.228.

Compound `Cc1ccc(C(=O)N2CCN(c3ccc([N+](=O)[O-])c(N4CCOCC4)c3)CC2)cc1` displayed a z-score of -0.394. As to `CC(=O)Nc1nc2ccc(-c3nc4ccccc4o3)cc2s1`, the z-score came to 2.69.

`Cc1ccc(OCC(=O)N/N=C\c2ccncc2)c(C)c1`: the z-score turned out to be 1.4. For `CCCNC(=O)C(=O)Nc1ccc(N(C)C)cc1`, the z-score was -0.0526. Then `COc1ccc(NC(=O)c2nc[nH]c2C(=O)Nc2ccccc2C)cc1`, with 0.48; and `C=C(C)C1CC=C(CN2CCC(C(=O)OCC)CC2)CC1` (configuration not stated), with 0.503. For `CC1C/C(=N/N=C2/NC(=O)CS2)CC(C)(C)C1` (configuration not stated), the z-score was -0.18.

`C=CCn1c(SC2CCOC2=O)nc2sc(C)c(C)c2c1=O` (configuration not stated) yielded a z-score of -0.995. Then `O=c1oc2c(CN3CCOCC3)c(O)ccc2c2c1CCC2`, with 0.00993; and `C=CCNC(=S)Nc1nc2c(cc1C(=O)OCC)CCCC2`, with 7.76 (active).

Compound `COc1ccc(NC(=S)Nc2ccc(S(=O)(=O)N3CCOCC3)cc2)c(OC)c1` registered a z-score of 0.108.

Regarding `Cc1ccc(-n2nnnc2SCC(=O)c2ccc3c(c2)NC(=O)CO3)c(C)c1`, the z-score was -0.0959.

`Cn1ccnc1C(O)(c1nnc(-c2ccccc2)o1)C(F)(F)F` (configuration not stated) showed a z-score of -1.19. With `CCCC(=O)Nc1ccc(C(=O)N/N=C2\CC(=O)CC(C)(C)C2)cc1`, the z-score was -0.113. The same measure for `CCCC(=O)Nc1ccc(NC(=O)c2cccc(OC)c2)nc1`: 2.18; for `CCOc1ccc(Cl)cc1/C=N/O`: -0.395. Take `CCOC(=O)Cn1c(=N)n(Cc2ccccc2F)c2ccccc21`: the z-score was 3.72 (active).

Compound `CCCCCN1C2=NCCN2c2ccccc21` displayed a z-score of 0.394. In the case of `Cc1ccc(S(=O)(=O)c2c(C)cc(C)nc2Cl)cc1`, the z-score was -0.0793.

As to `CCOc1cc2[nH]c(=S)n(C(C)C)c(=O)c2cc1OCC`, the z-score is 9.84 (active).

On to `COc1ccccc1N1CCN(C(=O)CCCN2C(=O)c3cccc4cccc(c34)C2=O)CC1`, for which the z-score was -0.334. Then `CCOC(=O)C1=C(N)c2ccccc2CC1C(C)C` (configuration not stated), with -0.175.
